According to PubChem BioAssay (NCATS):
Records with an inconclusive call do not appear. Calls of active or inactive are those of the source. Unless noted, the call rests on the fitted dose curve; in most records, active means well fitted curve in the direction sought with a large enough effect; inconclusive means small, poorly fitted or top-dose-only effect, or another doubt; inactive means no such curve, though single readings can be large; an effect the other way counts as inactive or inconclusive.

Biological target: Aldehyde dehydrogenase, mitochondrial (Homo sapiens) (UniProt P05091)
Test: qHTS for Inhibitors of the Aldehyde Dehydrogenase Family (ALDH2) Validation screens (AID 2061302; active means well fitted inhibition curve with a large enough effect; title and protocol of this record describe different tests;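 further: plate controls were DMSO vehicle for no effect and maximal DPI positive control response for full effect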)
Details: ALDH inhibition qHTS; series mostly up to 42.6 µM; activity change, negative = inhibition: at the top concentration

SMILES	activity change, negative = inhibition
CC(=O)[C@H]1CCC2C3CC=C4C[C@@H](OS(=O)(=O)O)CC[C@]4(C)C3CC[C@@]21C (stereo partly specified)	4.18% (inactive)
CCN1CCc2nc(N)oc2CC1	-29% (inactive)
Cc1ccc(/C(=C\CN2CCCC2)c2ccccn2)cc1	-6.44% (inactive)

Biological target: Aldehyde dehydrogenase, mitochondrial (Homo sapiens) (UniProt P05091)
Test: qHTS for Inhibitors of the Aldehyde Dehydrogenase Family (ALDH2) Confirmatory screens (AID 2061303; active means well fitted inhibition curve with a large enough effect; title and protocol of this record describe different tests; further: nearly all actives have a fitted effect of over 45% in size; further: potency means the concentration at half of the fitted maximal effect; on activity change, negative = inhibition: on the % scale 0 is the no-effect control and ±100 the full control effect)
Details: ALDH inhibition qHTS; series mostly up to 45.4 µM; activity change, negative = inhibition: at the top concentration

SMILES	Potency	activity change, negative = inhibition
CC(C)(C)OC(=O)N1CCN(c2cnc(NCc3ccc(-c4ccc(C#N)cc4)o3)nc2)CC1	2240 nM (active)	–
CC(C)(C)OC(=O)N1CCN(c2ncc(NCc3ccc(-c4ccc(C#N)cc4)o3)cn2)CC1	100 nM (active)	–
CC(C)NCC(O)c1ccc(O)c(O)c1 (stereo unspecified)	–	-9.04% (inactive)
CCC(NC(C)C)C(O)c1ccc(O)c(O)c1 (stereo unspecified)	–	-11.7% (inactive)
CC(C)(C)OC(=O)N1CCN(c2ccc(NCc3ccc(-c4ccc(C#N)cc4)o3)cc2)CC1	79.4 nM (active)	–
O=C(O)/C=C/c1ccc(O)c(O)c1	–	-10.5% (inactive)
CC(C)(C)OC(=O)N1CCC(c2ccc(NCc3ccc(-c4ccc(C#N)cc4)o3)cc2)CC1	112 nM (active)	–
O=C(O)CN(CCOCCOCCN(CC(=O)O)CC(=O)O)CC(=O)O	–	-7.79% (inactive)
CCN(CC)CCNC(=O)c1ccc(N)cc1	–	-9.18% (inactive)
CC(C)(C)OC(=O)N1CCN(c2cccc(NCc3ccc(-c4ccc(C#N)cc4)o3)c2)CC1	1120 nM (active)	–
N#Cc1ccc(-c2ccc(CNc3ccc(N4CCC(C(F)(F)F)CC4)cc3)o2)cc1	35.7 nM (active)	–
CC(C)(C)OC(=O)N1CCN(c2cnc(NCc3ccc(-c4ccc(C#N)cc4)o3)cn2)CC1	355 nM (active)	–
CCOC(=O)C1CCN(c2ccc(NCc3ccc(-c4ccc(C#N)cc4)o3)cc2)CC1	35.5 nM (active)	–
N#Cc1ccc(-c2ccc(CNc3ccc(N4CCC(C#N)CC4)cc3)o2)cc1	100 nM (active)	–

Test system: not listed separately
Test: qHTS for Inhibitors of the Aldehyde Dehydrogenase Family (ALDH1A2, ALDH1A3, ALDH2, ALDH3A1) (AID 2061307); further: nearly all actives have a fitted effect of over 50% in size; on Potency: test system not described further here; potency means the concentration at half of the fitted maximal effect; on activity change, negative = inhibition: on the % scale 0 is the no-effect control and ±100 the full control effect
Details: ALDH inhibition qHTS; series mostly up to 50.3 µM; activity change, negative = inhibition: at the top concentration

SMILES	Potency	activity change, negative = inhibition
CC(C)(C)OC(=O)N1CCN(c2cnc(NCc3ccc(-c4ccc(C#N)cc4)o3)nc2)CC1	5650 nM (active)	–
CC(C)(C)OC(=O)N1CCN(c2ncc(NCc3ccc(-c4ccc(C#N)cc4)o3)cn2)CC1	283 nM (active)	–
CC(C)NCC(O)c1ccc(O)c(O)c1 (stereo unspecified)	–	-2.55% (inactive)
CCC(NC(C)C)C(O)c1ccc(O)c(O)c1 (stereo unspecified)	–	-0.44% (inactive)
CC(C)(C)OC(=O)N1CCN(c2ccc(NCc3ccc(-c4ccc(C#N)cc4)o3)cc2)CC1	4470 nM (active)	–
O=C(O)/C=C/c1ccc(O)c(O)c1	–	2.07% (inactive)
CC(C)(C)OC(=O)N1CCC(c2ccc(NCc3ccc(-c4ccc(C#N)cc4)o3)cc2)CC1	896 nM (active)	–
O=C(O)CN(CCOCCOCCN(CC(=O)O)CC(=O)O)CC(=O)O	–	4.14% (inactive)
CCN(CC)CCNC(=O)c1ccc(N)cc1	–	3.69% (inactive)
CC(C)(C)OC(=O)N1CCN(c2cccc(NCc3ccc(-c4ccc(C#N)cc4)o3)c2)CC1	1590 nM (active)	–
N#Cc1ccc(-c2ccc(CNc3ccc(N4CCC(C(F)(F)F)CC4)cc3)o2)cc1	712 nM (active)	–
CC(C)(C)OC(=O)N1CCN(c2cnc(NCc3ccc(-c4ccc(C#N)cc4)o3)cn2)CC1	3180 nM (active)	–
CCOC(=O)C1CCN(c2ccc(NCc3ccc(-c4ccc(C#N)cc4)o3)cc2)CC1	634 nM (active)	–
N#Cc1ccc(-c2ccc(CNc3ccc(N4CCC(C#N)CC4)cc3)o2)cc1	1270 nM (active)	–

Biological target: Aldehyde dehydrogenase, mitochondrial (Homo sapiens) (UniProt P05091)
Test: qHTS for Inhibitors of the Aldehyde Dehydrogenase Family (ALDH2) Primary screen (AID 2061308); further: nearly all actives have a fitted effect of over 55% in size; further: potency means the concentration at half of the fitted maximal effect;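 on activity change, negative = inhibition: plate controls were vehicle for no effect and reference inhibitor for full effect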
Details: ALDH2 enzyme inhibition qHTS, 1536-well; series mostly up to 56 µM; activity change, negative = inhibition: at the top concentration

SMILES	Potency	activity change, negative = inhibition
CC(C)(C)OC(=O)N1CCN(c2ncc(NCc3ccc(-c4ccc(C#N)cc4)o3)cn2)CC1	100 nM (active)	–
CC(C)(C)OC(=O)N1CCN(c2ccc(NCc3ccc(-c4ccc(C#N)cc4)o3)cc2)CC1	–	-17.8% (inactive)
C/C=C/CC(C)C(O)C1C(=O)NC(CC)C(=O)N(C)CC(=O)N(C)C(CC(C)C)C(=O)NC(C(C)C)C(=O)N(C)C(CC(C)C)C(=O)NC(C)C(=O)NC(C)C(=O)N(C)C(CC(C)C)C(=O)N(C)C(CC(C)C)C(=O)N(C)C(C(C)C)C(=O)N1C (stereo unspecified)	–	9.31% [at 28 µM] (inactive)
CC(C)(C)OC(=O)N1CCN(c2cccc(NCc3ccc(-c4ccc(C#N)cc4)o3)c2)CC1	282 nM (active)	–
N#Cc1ccc(-c2ccc(CNc3ccc(N4CCC(C(F)(F)F)CC4)cc3)o2)cc1	–	-76.5% (inactive)
CCOC(=O)C1CCN(c2ccc(NCc3ccc(-c4ccc(C#N)cc4)o3)cc2)CC1	–	-69.5% (inactive)
N#Cc1ccc(-c2ccc(CNc3ccc(N4CCC(C#N)CC4)cc3)o2)cc1	100 nM (active)	–

Biological target: Retinaldehyde dehydrogenase 3 (Homo sapiens) (UniProt P47895)
Test: qHTS for Inhibitors of the Aldehyde Dehydrogenase Family (ALDH1A3) Confirmatory screens (AID 2061311); further: nearly all actives have a fitted effect of over 60% in size; further: potency means the concentration at half of the fitted maximal effect; on activity change, negative = inhibition: on the % scale 0 is the no-effect control and ±100 the full control effect
Details: ALDH inhibition qHTS; series mostly up to 46 µM; activity change, negative = inhibition: at the top concentration; outcome: at the top concentration

SMILES	Potency	activity change, negative = inhibition
CC(C)(C)OC(=O)N1CCN(c2cnc(NCc3ccc(-c4ccc(C#N)cc4)o3)nc2)CC1	15800 nM (active)	–
CC(C)(C)OC(=O)N1CCN(c2ncc(NCc3ccc(-c4ccc(C#N)cc4)o3)cn2)CC1	25100 nM (active)	–
CC(C)NCC(O)c1ccc(O)c(O)c1 (stereo unspecified)	–	2.23% (inactive)
CCC(NC(C)C)C(O)c1ccc(O)c(O)c1 (stereo unspecified)	–	-6.8% (inactive)
CC(C)(C)OC(=O)N1CCN(c2ccc(NCc3ccc(-c4ccc(C#N)cc4)o3)cc2)CC1	15800 nM (active)	–
O=C(O)/C=C/c1ccc(O)c(O)c1	–	-4.07% (inactive)
CC(C)(C)OC(=O)N1CCC(c2ccc(NCc3ccc(-c4ccc(C#N)cc4)o3)cc2)CC1	3160 nM (active)	–
O=C(O)CN(CCOCCOCCN(CC(=O)O)CC(=O)O)CC(=O)O	–	-4.3% (inactive)
CCN(CC)CCNC(=O)c1ccc(N)cc1	–	-1.6% (inactive)
CC(C)(C)OC(=O)N1CCN(c2cnc(NCc3ccc(-c4ccc(C#N)cc4)o3)cn2)CC1	11300 nM (active)	–
CCOC(=O)C1CCN(c2ccc(NCc3ccc(-c4ccc(C#N)cc4)o3)cc2)CC1	7080 nM (active)	–
N#Cc1ccc(-c2ccc(CNc3ccc(N4CCC(C#N)CC4)cc3)o2)cc1	7940 nM (active)	–
O=C(N[C@@H](Cc1ccccc1)C(=O)CCl)OCc1ccccc1	11200 nM (active)	–
